# Data: PubChem BioAssay
# The list shows a part of the results. Activity calls are given as the source filed them.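 How the source made its calls, unless noted: active means mean inhibition above about 50% in the one-dose retest (limit read from the data); inactive means the rest.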
# Key:
# [1] = lowers stimulated NF-kB luciferase signal in Jurkat – cell-based, luminescence, single concentration, T-cell NF-kB inhibitor project, confirmation (AID 435020;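 active means inhibition reaching about 45% at 4 µM in either replicate, limit read from the data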;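 further: plate controls were PMA/ionomycin stimulated DMSO wells for no effect and unstimulated DMSO wells for full effect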); conditions: PMA/ionomycin-induced, 16 h, at 4 µM, stronger effect = higher value
# [2] = target: Sentrin-specific protease 8 (Homo sapiens) (UniProt Q96LD8); assay: human SENP8 peptidase blockers, hit retest – biochemical, luminescence, single concentration, confirmation (AID 488912;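 active means mean inhibition across replicates above about 50%, limit read from the data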); conditions: Recombinant SENP8, Z-RLRGG-aminoluciferin luminescence, 60 min; at 12.5 µM; stronger effect = higher value
# [3] = target: Sentrin-specific protease 6 (Homo sapiens) (UniProt Q9GZR1); assay: inhibition of human SENP6 catalytic domain – biochemical, luminescence, single concentration, confirmation (AID 488915); conditions: recombinant SENP6, Z-RLRGG-aminoluciferin luminescence; at 12.5 µM; stronger effect = higher value
# [4] = target: Sentrin-specific protease 7 (Homo sapiens) (UniProt Q9BQF6); assay: human SENP7 peptidase blockers, hit retest – biochemical, luminescence, single concentration, confirmation (AID 488917); conditions: recombinant SENP7, Z-RLRGG-aminoluciferin luminescence, 40 min; at 12.5 µM; stronger effect = higher value
# [5] = target: Caspase-3 (Homo sapiens) (UniProt P42574); assay: human caspase-3 activity blockade, out-of-family – biochemical, single concentration, selectivity assay for SENP inhibitor project, confirmation (AID 488918;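 active means mean inhibition above about 50%, limit read from the data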;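 further: plate controls were enzyme with DMSO for no effect and wells without caspase-3 for full effect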); conditions: purified caspase-3, Z-DEVD-aminoluciferin luminescence, 60 min; at 12.5 µM; stronger effect = higher value
# [6] = Ultra-Glo luciferase signal interference – biochemical, single concentration, SENP8 reaction pre-completed, artefact control for SENP inhibitor project, confirmation (AID 488919;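 active means mean inhibition above about 50% when retested at one dose, limit read from the data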;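 further: plate controls were DMSO wells with completed reaction for no effect and substrate without enzyme for full effect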); conditions: Pre-incubated SENP8/Z-RLRGG-aminoluciferin, luciferase luminescence interference; at 12.5 µM; stronger effect = higher value
# [7] = PERK-eIF2a-CHOP pathway stimulators, retested – cell-based, CHO-CHOP luciferase reporter, single concentration, confirmation (AID 463112; in the data active means activation above about 33%;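 further: 0% = DMSO wells and 100% = tunicamycin 10 µg/mL wells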); conditions: CHO-CHOP cells, CHOP-luciferase reporter luminescence; at 10 µM; stronger effect = higher value; percent of tunicamycin response, DMSO as zero
# [8] = Brca1-Bard1 BiLC signal decrease – luminescence, single concentration, counter-screen for Mdm2/MdmX interaction inhibitor project, confirmation (AID 504668; call rule not given here); conditions: Brca1/Bard1 bimolecular luciferase complementation counterscreen, at 8 µM, stronger effect = higher value
# [9] = target: Protein Mdm4 (Homo sapiens) + E3 ubiquitin-protein ligase Mdm2 (Homo sapiens) (UniProt O15151+Q00987); assay: human Mdm2/MdmX binding disruption – cell-based, luminescence, single concentration, set 2, confirmation (AID 504601;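 active means mean inhibition of the luminescence signal across two replicates at or above 26 percent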); conditions: SaOS-2 split-luciferase Mdm2/MdmX complementation, at 8 µM, stronger effect = higher value
# [10] = inhibition of PEG-3 promoter luciferase signal – cell-based, HeLa, luciferase reporter, single concentration, confirmation (AID 602417;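 active means at 20 µM dose, 40% or more inhibition averaged across four replicates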); conditions: HeLa PEG-Prom luciferase reporter, luminescence, overnight; at 20 µM; stronger effect = higher value
# [11] = NF-kB reporter suppression in CF airway cells – cell-based, GFP fluorescence, single concentration, confirmation (AID 602472; in the data active means inhibition above about 40%;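 further: stimulus PAF is a Pseudomonas aeruginosa filtrate and not platelet activating factor; plate controls were DMSO wells with stimulus for no effect and unstimulated DMSO wells for full effect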); conditions: KKLEB CF airway cells, PAF-induced NF-kB-GFP fluorescence, overnight; at 5 µM; stronger effect = higher value
# [12] = NFkB reporter suppression in cystic fibrosis bronchial cells – cell-based, uHTS hits, panel, cytotoxicity readout, dose response (AID 624344); conditions: CF bronchial epithelial cells, PAF-induced NFkB reporter inhibition, with PAF, run 1; at 79 µM (top of the series) unless noted
# [13] = as above; conditions: CF bronchial epithelial cells, PAF-induced NFkB reporter inhibition, with PAF, run 2; at 79 µM (top of the series) unless noted
# Sequence of Sentrin-specific protease 8 (Homo sapiens) (Q96LD8 whole entry, looked up, the tested form may be a part): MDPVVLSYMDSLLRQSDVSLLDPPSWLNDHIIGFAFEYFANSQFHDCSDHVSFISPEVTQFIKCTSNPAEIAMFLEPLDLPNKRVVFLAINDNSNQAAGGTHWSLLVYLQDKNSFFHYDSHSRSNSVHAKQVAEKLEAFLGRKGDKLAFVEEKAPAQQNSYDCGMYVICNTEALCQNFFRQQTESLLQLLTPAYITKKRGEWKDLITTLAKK
# Sequence of Sentrin-specific protease 6 (Homo sapiens) (Q9GZR1 628-1112 limits assumed): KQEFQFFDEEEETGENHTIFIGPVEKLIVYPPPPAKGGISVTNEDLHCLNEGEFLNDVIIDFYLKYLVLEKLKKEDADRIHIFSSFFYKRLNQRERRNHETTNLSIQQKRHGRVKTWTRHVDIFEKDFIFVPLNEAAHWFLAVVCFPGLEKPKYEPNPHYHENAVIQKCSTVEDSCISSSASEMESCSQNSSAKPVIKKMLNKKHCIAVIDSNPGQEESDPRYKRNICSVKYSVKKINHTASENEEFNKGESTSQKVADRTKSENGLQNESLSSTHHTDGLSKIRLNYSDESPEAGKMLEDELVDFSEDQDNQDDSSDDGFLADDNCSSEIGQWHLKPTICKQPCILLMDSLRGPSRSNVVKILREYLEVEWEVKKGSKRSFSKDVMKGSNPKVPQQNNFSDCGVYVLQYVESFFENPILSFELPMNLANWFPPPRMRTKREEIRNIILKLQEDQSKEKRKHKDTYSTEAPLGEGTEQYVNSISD
# Sequence of Caspase-3 (Homo sapiens) (P42574 28-227 limits assumed): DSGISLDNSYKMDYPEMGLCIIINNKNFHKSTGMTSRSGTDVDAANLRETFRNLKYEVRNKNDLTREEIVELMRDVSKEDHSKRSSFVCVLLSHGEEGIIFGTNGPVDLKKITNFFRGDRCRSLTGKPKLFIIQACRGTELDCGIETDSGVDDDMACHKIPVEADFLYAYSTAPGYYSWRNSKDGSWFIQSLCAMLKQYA
# Sequence of Sentrin-specific protease 7 (Homo sapiens) (Q9BQF6 706-1050 limits assumed): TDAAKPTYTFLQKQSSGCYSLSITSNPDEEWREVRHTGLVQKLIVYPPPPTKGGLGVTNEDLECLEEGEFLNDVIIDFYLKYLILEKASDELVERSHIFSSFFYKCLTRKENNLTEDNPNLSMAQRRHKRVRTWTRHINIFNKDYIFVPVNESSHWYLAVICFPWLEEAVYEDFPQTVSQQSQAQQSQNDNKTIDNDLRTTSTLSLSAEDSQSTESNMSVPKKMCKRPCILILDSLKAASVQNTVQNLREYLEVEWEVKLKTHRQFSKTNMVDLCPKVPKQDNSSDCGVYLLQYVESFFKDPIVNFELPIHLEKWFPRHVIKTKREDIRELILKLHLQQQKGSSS
# Sequence of Protein Mdm4 (Homo sapiens) + E3 ubiquitin-protein ligase Mdm2 (Homo sapiens) (O15151 whole entry, looked up): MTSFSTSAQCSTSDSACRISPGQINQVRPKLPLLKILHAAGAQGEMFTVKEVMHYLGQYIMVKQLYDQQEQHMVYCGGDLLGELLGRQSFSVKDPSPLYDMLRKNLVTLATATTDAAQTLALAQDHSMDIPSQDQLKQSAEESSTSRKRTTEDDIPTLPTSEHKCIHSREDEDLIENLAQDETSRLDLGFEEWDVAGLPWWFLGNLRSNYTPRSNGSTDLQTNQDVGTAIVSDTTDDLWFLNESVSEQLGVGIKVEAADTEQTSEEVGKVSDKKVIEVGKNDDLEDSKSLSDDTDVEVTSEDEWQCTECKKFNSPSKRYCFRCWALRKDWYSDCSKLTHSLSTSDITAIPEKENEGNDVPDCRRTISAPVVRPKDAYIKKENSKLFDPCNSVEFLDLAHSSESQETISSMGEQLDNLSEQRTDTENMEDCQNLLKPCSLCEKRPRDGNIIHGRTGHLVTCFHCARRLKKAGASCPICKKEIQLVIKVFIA
# Sequence of Protein Mdm4 (Homo sapiens) + E3 ubiquitin-protein ligase Mdm2 (Homo sapiens) (Q00987 whole entry, looked up): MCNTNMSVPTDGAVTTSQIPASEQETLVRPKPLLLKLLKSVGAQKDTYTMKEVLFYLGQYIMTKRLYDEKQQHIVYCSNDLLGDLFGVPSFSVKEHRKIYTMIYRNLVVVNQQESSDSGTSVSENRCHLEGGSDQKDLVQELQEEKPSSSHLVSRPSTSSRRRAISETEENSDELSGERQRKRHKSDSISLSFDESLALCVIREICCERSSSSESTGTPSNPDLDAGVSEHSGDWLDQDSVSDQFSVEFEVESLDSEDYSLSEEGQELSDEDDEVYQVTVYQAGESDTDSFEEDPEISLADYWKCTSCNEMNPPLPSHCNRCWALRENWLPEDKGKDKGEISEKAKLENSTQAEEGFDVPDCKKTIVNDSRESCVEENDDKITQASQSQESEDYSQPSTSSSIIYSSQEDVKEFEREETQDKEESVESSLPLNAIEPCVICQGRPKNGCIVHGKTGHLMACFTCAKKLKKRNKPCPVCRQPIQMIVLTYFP
compound,measurement,setting,value
O=C(Nc1ccc2c(c1)CCC2)c1ccc(Br)s1,inhibition,[1],-177% (inactive)
same,inhibition,[2],44.7% (inactive)
same,inhibition,[3],70.8% (active)
same,inhibition,[4],73.3% (active)
same,inhibition,[5],47% (inactive)
same,inhibition,[6],24.2% (inactive)
Cn1nccc1C(=O)NC1CCCc2c1cnn2-c1ccc(F)cc1F (stereo not given),inhibition,[1],76.3% (active)
COc1ccc(N=C(C)c2sc3ccccc3c2O)cc1,inhibition,[1],-7.85% (inactive)
same,inhibition,[2],16.5% (inactive)
same,inhibition,[3],19.5% (inactive)
same,inhibition,[4],14.7% (inactive)
same,inhibition,[5],9.6% (inactive)
same,inhibition,[6],-5.1% (inactive)
Oc1cccc(/C=N/Nc2ccc(Cl)nn2)c1O,inhibition,[1],0.85% (inactive)
N#Cc1ccc(C2N=C(c3ccccc3)NO2)cc1 (stereo not given),inhibition,[1],-93.9% (inactive)
same,inhibition,[2],24.2% (inactive)
same,inhibition,[3],9.2% (inactive)
same,inhibition,[4],22.5% (inactive)
same,inhibition,[5],13.1% (inactive)
same,inhibition,[6],2.1% (inactive)
Cc1noc(C)c1/C=N/Nc1ccc2ccccc2n1,inhibition,[1],-102% (inactive)
same,inhibition,[2],-12.5% (inactive)
same,inhibition,[3],-9% (inactive)
same,inhibition,[4],6.7% (inactive)
same,inhibition,[5],6.2% (inactive)
same,inhibition,[6],-1.9% (inactive)
O=C(Nc1ccc2sc3ccccc3c(=O)c2c1)c1ccccc1Cl,inhibition,[1],-104% (inactive)
same,inhibition,[2],6.3% (inactive)
same,inhibition,[3],0% (inactive)
same,inhibition,[4],13.5% (inactive)
same,inhibition,[5],24.3% (inactive)
same,inhibition,[6],4.3% (inactive)
Oc1ccc(/C=N/Nc2ccc(C(F)(F)F)cn2)cc1O,inhibition,[1],-7.8% (inactive)
same,activation,[7],68.9% (active)
COc1ccc(Nc2cc(C)nc(-n3nc(C)cc3C)n2)cc1,inhibition,[1],64.7% (active)
same,activation,[7],2.6% (inactive)
Cn1c(-c2ccc(C(F)(F)F)cc2)cc2onc(-c3ccccc3)c2c1=O,inhibition,[1],-121% (inactive)
Fc1ccccc1/C=N/Nc1cc(N2CCCCC2)ncn1,inhibition,[1],-109% (inactive)
same,inhibition,[2],17.6% (inactive)
same,inhibition,[3],16.9% (inactive)
same,inhibition,[4],16.6% (inactive)
same,inhibition,[5],25.2% (inactive)
same,inhibition,[6],6.6% (inactive)
CCCc1cc(C(=O)Nc2ccc(Cl)cn2)cs1,inhibition,[1],-104% (inactive)
same,inhibition,[2],73.5% (active)
same,inhibition,[3],79.2% (active)
same,inhibition,[4],92.2% (active)
same,inhibition,[5],66.8% (active)
same,inhibition,[6],59.1% (active)
C[C@@H]1C[C@@H]2O[C@H]2/C=C\C=C\C(=O)Cc2c(Cl)c(O)cc(O)c2C(=O)O1,inhibition,[1],96.4% (active)
same,activation,[7],134% (active)
same,inhibition,[8],33.8% (active)
COc1ccc(-n2nnnc2-c2nc3ccccc3s2)cc1,inhibition,[1],-67.2% (inactive)
same,inhibition,[2],17.5% (inactive)
same,inhibition,[3],26.7% (inactive)
same,inhibition,[4],4.7% (inactive)
same,inhibition,[5],35.5% (inactive)
same,inhibition,[6],1.6% (inactive)
O=[N+]([O-])c1ccccc1S(=O)(=O)Nc1cccc2cccnc12,inhibition,[1],33.1% (inactive)
same,activation,[7],656% (active)
same,inhibition,[9],102% (active)
COc1cc(NS(=O)(=O)c2ccc3ccccc3c2)c2ncccc2c1,inhibition,[1],2.5% (inactive)
same,activation,[7],689% (active)
same,inhibition,[10],43% (active)
Cc1ccc(S(=O)(=O)C2(S(=O)(=O)c3ccc(C)cc3)CCCC2)cc1,inhibition,[1],24.9% (inactive)
O=[N+]([O-])c1ccc2oc(-c3cccc(O)c3)nc2c1,inhibition,[1],-113% (inactive)
same,inhibition,[2],90.4% (active)
same,inhibition,[3],90.4% (active)
same,inhibition,[4],99% (active)
same,inhibition,[5],85.8% (active)
same,inhibition,[6],84.4% (active)
O=C(Nc1ccc2c(c1)OCCO2)C1CCCN(c2ncccn2)C1 (stereo not given),inhibition,[1],-110% (inactive)
Cc1ccc(OCc2nc3ccccc3n2C)cc1,inhibition,[1],-91.5% (inactive)
same,inhibition,[2],8.9% (inactive)
same,inhibition,[3],54.5% (active)
same,inhibition,[4],79% (active)
same,inhibition,[5],68% (active)
same,inhibition,[6],18.5% (inactive)
O=C(c1cnn(-c2ccc(Cl)cc2)c1)c1ccccc1O,inhibition,[1],-109% (inactive)
same,inhibition,[2],11.7% (inactive)
same,inhibition,[3],95.3% (active)
same,inhibition,[4],78.6% (active)
same,inhibition,[5],73.5% (active)
same,inhibition,[6],56.5% (active)
CCCOc1ccccc1C1CC(=O)Nc2cc3c(cc21)OCO3 (stereo not given),inhibition,[1],62% (active)
c1cnc(N2CCN(c3ccc4ccccc4n3)CC2)nc1,inhibition,[1],-107% (inactive)
Cc1csc(SCC(=O)Nc2sccc2C#N)n1,inhibition,[1],-98.6% (inactive)
same,inhibition,[2],93.1% (active)
same,inhibition,[3],96.1% (active)
same,inhibition,[4],101% (active)
same,inhibition,[5],97.1% (active)
same,inhibition,[6],94.4% (active)
COc1ccc(-c2csc(-c3cccs3)n2)cc1OC,inhibition,[1],-54.3% (inactive)
Cc1ccc(N/C=C/C(=O)c2ccccc2)cc1C,inhibition,[1],3.3% (inactive)
same,inhibition,[2],34.5% (inactive)
same,inhibition,[3],73.8% (active)
same,inhibition,[4],91.5% (active)
same,inhibition,[5],78.6% (active)
same,inhibition,[6],13.8% (inactive)
CC(=O)Nc1cccc(-c2csc(Nc3cccc(C)n3)n2)c1,inhibition,[1],-67.1% (inactive)
same,inhibition,[2],6.1% (inactive)
same,inhibition,[3],93.9% (active)
same,inhibition,[4],102% (active)
same,inhibition,[5],75.7% (active)
same,inhibition,[6],94.2% (active)
COc1ccc(C2=Nn3c(nnc3-c3ccccc3OC)SC2)cc1OC1CCCC1,inhibition,[1],58% (active)
same,inhibition,[11],98.4% (active)
same,inhibition,[12],98.7%
same,inhibition,[13],118% [at 39.5 µM]
COc1ccc(C(C[N+](=O)[O-])n2nc(C)cc2C)cc1 (stereo not given),activation,[7],60% (active)
